Only some compounds are listed: those with a hit (about 17% of all), similar ones and a draw of the others.
ATXN viability: cell viability loss in ATXN counter-screen; S2 cells (HEK-293 line with an ATXN2-luciferase reporter) viability, CellTiter-Fluor protease fluorescence, 24 h; Potency, µM (titrated, usually from 56.7 µM), hits mostly cytotoxic; hit rate 0.49% among 400,000; AID 651635; also: nearly all actives have a fitted effect of over 40% in size
DT40 TDP1 CPT: DT40-hTDP1 cell growth loss with CPT; Potency, µM (titrated, usually from 46.2 µM), without a hit: at the top dose activity change, negative = growth inhibition, actives largely listed as inhibitors; chicken DT40 Tdp1-/-;hTDP1 cells + 20 nM CPT, ATP luminescence, 48 h; hit rate 12% among 420,000; also: % is scaled to controls: 0 for no effect and ±100 for the full control effect; nearly all actives have a fitted effect of over 55% in size
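Cell growth measured by CellTiter-Glo luminescence after a minimum 48 h, 37 C compound exposure with 20 nM CPT in Tdp1-knockout DT40 cells stably expressing hTDP1, seeded 400/well; qHTS titration format.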
TGFb inhibitor: blocks TGF-b signaling; HepG2 CAGA-GFP TGF-b/SMAD3 reporter, GFP fluorescence, 18 h; TGF-beta stimulated, 500 pg/mL final; Potency, µM (doses to about 46.1 µM), for inactives: at the top dose activity, negative = inhibition, usual class: inhibitors; hit rate 1.2% among 410,000; AID 588855; also: % is scaled to controls: 0 for no effect and ±100 for the full control effect; nearly all actives have a fitted effect of over 65% in size
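Read-out: total well GFP (ex488/em500-530) summed from mean per-cell fluorescence. Cells: HEPG2 CAGA-GFP, 1% FBS DMEM, 18 h at 37 degrees C with 500 pg/mL final TGF-beta. Unstimulated wells served as the full-inhibition control; stimulated DMSO wells = 0%.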
ATXN2 expr inh: reduces ATXN2 reporter expression in HEK-293 cells; hit rate 0.72% among 360,000; Potency, µM (series often up to 57 µM), for inactives: at the highest dose activity change, negative = inhibition, hits mostly inhibitors; HEK-293 ATXN2-luciferase reporter, luminescence, 24 h; also: % is scaled to controls: 0 for no effect and ±100 for the full control effect; nearly all actives have a fitted effect of over 55% in size
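ATXN2-luciferase reporter cells (luciferase flanked by upstream and downstream ATXN2 gene portions) were treated 24 h at 37 °C with compounds at up to 57 uM. SteadyGlo luminescence gave expression; GF-AFC fluorescence gave viability.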
TDP1 cell noCPT: qHTS for Inhibitors of human tyrosyl-DNA phosphodiesterase 1 (TDP1): qHTS in cells in absence of CPT; DT40 Tdp1-/- hTDP1 cells, no CPT, ATP luminescence, 48 h; Potency, µM (doses to about 46.2 µM), inactives show at the top dose activity change, negative = growth inhibition, usual class: inhibitors; hit rate 15% among 420,000; also: % is scaled to controls: 0 for no effect and ±100 for the full control effect; nearly all actives have a fitted effect of over 55% in size
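Readout: luminescence from CellTiter-Glo after 30 min in the dark at RT. Cells: DT40 Tdp1-/- with stable hTDP1, 400/well. Exposure: compounds alone, ≥48 hr, 37 °C.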
HepG2 tox: HepG2 cytotoxicity, counter-screen for TGF-b inhibitors; HepG2 CAGA-GFP viability, ATP luminescence, 18 h; Potency, µM (doses to about 46.1 µM), for inactives: at the top dose activity change, negative = cytotoxicity, most hits filed as cytotoxic; hit rate 0.76% among 410,000; AID 588856
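HepG2 CAGA-GFP cells (1000/well, DMEM with 1% FBS) received compound, then TGF-beta at 500 pg/mL final, and were incubated 18 hours at 37 degrees C. Viability was read by CellTiter-Glo luminescence. Media-only wells were set as complete cell-killing and DMSO as no toxicity.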
Numbers without * were called inactive; i = inactive; ? = inconclusive; nt = not tested or not shown; [ ] = dose if it differs, or a comment. Calls follow the shape of the dose curve; as a rule, active = well fitted curve in the direction sought with a large enough effect; inconclusive = small, poorly fitted or top-dose-only effect, or another doubt; inactive = no such curve, though single readings can be large; an effect the other way counts as inactive or inconclusive. Potency is read from the fitted curve at half-maximal effect.

SMILES | ATXN viability | DT40 TDP1 CPT | TGFb inhibitor | ATXN2 expr inh | TDP1 cell noCPT | HepG2 tox
O=C(CNC(=S)NC(=O)c1cccs1)c1ccccc1 | i | 16.4µM* | -4.0% | 24.3% | 14.6µM* | -32.2%
COC(=O)c1ccc(CN2C(=O)C(C)N(C(=O)c3c(F)cccc3F)c3ccccc32)cc1 (centres undefined) | i | 14.6µM* | 0.2% | -13.6% | 8.2µM* | 8.1%
COc1cc(OC)c(OC)cc1CN1CCCC(c2nc(C)ncc2-c2ccc(F)cc2)C1 (centres undefined) | i | ? | nt | nt | ? | nt
Cc1ccc(NC(=O)CSc2nc(=O)n(CCN3CCOCC3)c3c2CCC3)cc1Cl | nt | ? | ? | nt | ? | -31.8%
C[C@H]1CN=C(Nc2ccccc2)N1CCC1CCCCC1 | i | 18.4µM* | 8.5% | -21.7% | ? | 0.7%
COc1ccc(C(=O)C2CCCN(Cc3cnc(N4CCOCC4)s3)C2)cc1F (centres undefined) | ? | 2.7% | -39.3% | ? | -20.0% | -14.9%
COc1cccc(CN2CCC(c3nnc(SCC4CCCO4)n3C)CC2)c1O (centres undefined) | i | -3.5% | nt | nt | 0.6% | nt
CCN(CC)C(=O)c1cccc(NC(=O)c2cc(-c3ccccn3)nc3ccccc23)c1 | ? | ? | ? | 0.0% | 16.4µM* | 1.4%
O=C(NCCN1CCCC1)C1CCC(=O)N(CCCN2CCOCC2)C1 (centres undefined) | i | -13.4% | 1.7% | -1.4% | -1.7% | 9.0%
O/N=C\c1cnc(N2CCN(c3ccccc3)CC2)s1 | ? | 11.7% | -1.7% | nt | -4.4% | 20.2%
O=C(NC(CSC(=O)c1ccccc1)C(=O)O)OCc1ccccc1 (centres undefined) | i | 7.7% | ? | -23.1% | 4.7% | 2.2%
O=C(OCC(=O)N1CCN(c2ccccc2)CC1)c1ncc(Cl)c(Cl)c1Cl | i | -7.7% | -0.2% | 4.4% | -12.2% | -8.6%
COC(=O)c1ccccc1NC(=O)Nc1cccc(C)n1 | i | -21.4% | -0.7% | -1.0% | 12.4% | 8.4%
O=C(C[N+]1(CCc2ccccc2)CCOCC1)c1ccccc1 | nt | 2.4% | 5.0% | nt | -25.7% | -33.0%
Cc1ccc(O)c(Cc2cc(C)cc(Cc3cc(C)ccc3O)c2O)c1 | ? | ? | 22.4µM* | nt | ? | -89.3%
Cc1cccc(NC(=O)c2cccc(N3C(=O)C4C5C=CC(C6CC56)C4C3=O)c2)c1 (centres undefined) | ? | ? | -21.3% | -12.2% | 14.6µM* | -2.5%
Cc1c(C(=O)OCC(O)=C(C#N)c2nc3ccccc3[nH]2)oc2ccc(Br)cc12 | i | ? | -0.4% | 0.1% | -29.3% | -10.4%
CCN1C(=O)C(O)(C2COC(C)(C)CC2=O)c2cc(Br)ccc21 (centres undefined) | i | 1.3µM* | ? | -17.0% | 1.16µM* | -40.2%
CN(CCCC(=O)Nc1ccncc1)S(=O)(=O)c1ccc(Cl)cc1 | i | 16.4µM* | -17.5% | -9.0% | 23.1µM* | -22.5%
O=C(c1cc(-c2ccccc2)nc2ccccc12)N1CCCc2ccccc21 | i | ? | ? | -4.0% | 23.1µM* | 3.4%
CCN(CC(=O)Nc1c(F)cccc1F)C(=O)Cc1sc(C)nc1-c1ccc(F)cc1 | i | -2.5% | -26.8% | -23.5% | -8.6% | -0.2%
N#Cc1c(Cl)nsc1NN | i | ? | 14.3% | -16.6%[11.3 µM] | ? | 8.0%

Screening results as filed in PubChem.
